PubChem BioAssay (Tox21)
Values without a mark were called inactive. Records with an inconclusive call do not appear. Active and inactive are the calls of the source. Unless noted, calls come from the whole dose curve; as a rule, active = well fitted curve in the direction sought with a large enough effect in the repeat runs; inconclusive = weak or mixed curves; inactive = no such curve, though single readings can be large; an effect the other way counts as inactive or inconclusive.

assay: qHTS assay to identify small molecule agonists of the sonic hedgehog signaling (Shh) pathway - cell viability counter screen (AID 1259366); details: NIH/3T3 Gli1-Luc viability, CellTiter-Fluor, 24 h; series mostly up to 92.4 µM; viability change, negative = cytotoxic: at the top concentration; note: nearly all actives have a fitted effect of over 50% in size; note: potency is the fitted concentration of half-maximal effect
Outline: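 NIH/3T3-derived 3T3 Gli1-Luc cells (stable Gli1-responsive firefly luciferase reporter) were seeded, rested 4 hr at 37 C/5% CO2, then exposed to compounds in DMSO for 24 hr; viability was read by CellTiter-Fluor fluorescence in the same wells.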
% is set by controls: 0 for no effect and ±100 for the full control effect.

| Compound | viability change, negative = cytotoxic | Potency |
| --- | --- | --- |
| CCCCCCCCCCCCCCCCCO | -3.91% [at 19 µM] |  |
| OCCCCl | -16.8% |  |
| NC(=O)c1ccccc1N | 2.49% |  |
| COc1cc(C(C)C)c2c(c1)S(=O)(=O)N(COc1cc(=O)n3cccc(OCCN4CCCCC4)c3n1)C2=O | -0.671% [at 19 µM] |  |
| CCCCCCS | -1.02% |  |
| COc1ccccc1C=O | -0.0813% |  |
| CCN=C1C=CC(=C(c2ccc(N(CC)CC)cc2)c2ccc(N(CC)CC)cc2)c2ccccc21 |  | 21.6 µM (active) |
| c1ccc2c(c1)CCC2 | 1.68% |  |
| Cc1cccc(C)n1 | 0.324% |  |
| CCOCOCC | 0.174% |  |
| C/C=C/CO | -0.422% |  |
| O=CC1CC1 | -4.08% |  |
| CCCCCCCOC(=O)c1ccccc1C(=O)OCCCCCCC | 4.19% |  |
| CC1CCCCC1 | 5.95% |  |
| CCCCN(C)C | 4.33% |  |
| CC(=O)OC1CCCCC1 | -0.651% |  |
| CCO[Si](C)(C)OCC | 1.11% |  |

| Compound | viability change, negative = cytotoxic | Potency |
| --- | --- | --- |
| CCCC(C)CCC(C)=O (stereo unspecified) | 1.46% |  |
| CCC(C)c1ccccc1 (stereo unspecified) | 1.82% |  |
| c1cc[nH]c1 | 2.38% |  |
| COc1ccc(-n2nc(CCC(=O)N(C)O)cc2-c2ccc(Cl)cc2)cc1 | 2.6% [at 42.5 µM] |  |
| CCOB(OCC)OCC | -4.68% |  |
| Cc1cccc(N(C)C)c1 | 0.151% |  |
| C=CC(C)(CCC=C(C)C)OC(=O)/C=C/c1ccccc1 (stereo unspecified) | 18.5% |  |
| CO[Si](CCC1CCC2OC2C1)(OC)OC (stereo unspecified) | -6.82% |  |
| CCCCCCCC(=O)OCC | 0.82% |  |
| O=Cc1ccc(F)cc1 | -1.18% |  |
| NC(=O)C(=O)N/N=C/c1ccc([N+](=O)[O-])o1 | -14.2% [at 42.5 µM] |  |
| COc1nccnc1CC(C)C | -2.44% |  |
| C=CC/C=C/C/C=C/C/C=C/C | 3.5% |  |
| O=c1cccc[nH]1 | 2.63% |  |
| CCOC(OCC)C(=O)c1ccccc1 | -1.71% |  |
| O=S(=O)(O)c1cc(S(=O)(=O)O)c2ccc3c(S(=O)(=O)O)cc(S(=O)(=O)O)c4ccc1c2c43 | 1.66% [at 19 µM] |  |

assay: qHTS assay to identify small molecule antagonists of the sonic hedgehog signaling (Shh) pathway - cell viability counter screen (AID 1259367); details: NIH/3T3 Gli1-Luc viability, CellTiter-Fluor, 24 h; series mostly up to 92.4 µM; viability change, negative = cytotoxic: at the top concentration; note: nearly all actives have a fitted effect of over 55% in size; note: potency is the fitted concentration of half-maximal effect
Outline: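 Tox21 library chemicals were tested on a Gli1-Luc NIH/3T3 clone (2,000 cells/well) stimulated by conditioned medium; viability was quantified as fluorescence from CellTiter-Fluor reagent added at 23 hr.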

| Compound | viability change, negative = cytotoxic | Potency |
| --- | --- | --- |
| CCCCCCCCCCCCCCCCCO | 5.3% [at 19 µM] |  |
| OCCCCl | 0.804% |  |
| NC(=O)c1ccccc1N | 0.858% |  |
| CCCCCCS | 0.0134% |  |
| COc1ccccc1C=O | 1.39% |  |
| CCN=C1C=CC(=C(c2ccc(N(CC)CC)cc2)c2ccc(N(CC)CC)cc2)c2ccccc21 |  | 24.2 µM (active) |
| c1ccc2c(c1)CCC2 | -0.91% |  |
| Cc1cccc(C)n1 | 2.92% |  |
| CCOCOCC | 0.848% |  |
| C/C=C/CO | 1.75% |  |
| O=CC1CC1 | -1.91% |  |
| CCCCCCCOC(=O)c1ccccc1C(=O)OCCCCCCC | 5.77% |  |
| CC1CCCCC1 | 1.04% |  |
| CCCSS/C(CCO)=C(\C)N(C=O)Cc1cnc(C)nc1N | -21.4% [at 42.5 µM] |  |
| CCCCN(C)C | -0.486% |  |
| CC(=O)OC1CCCCC1 | 0.277% |  |
| CCO[Si](C)(C)OCC | 3.76% |  |

| Compound | viability change, negative = cytotoxic | Potency |
| --- | --- | --- |
| CCCC(C)CCC(C)=O (stereo unspecified) | 0.744% |  |
| CCC(C)c1ccccc1 (stereo unspecified) | 0.796% |  |
| c1cc[nH]c1 | 0.323% |  |
| COc1ccc(-n2nc(CCC(=O)N(C)O)cc2-c2ccc(Cl)cc2)cc1 | -8.39% [at 42.5 µM] |  |
| CCOB(OCC)OCC | 4.03% |  |
| Cc1cccc(N(C)C)c1 | 4.88% |  |
| C=CC(C)(CCC=C(C)C)OC(=O)/C=C/c1ccccc1 (stereo unspecified) | 1.32% |  |
| CO[Si](CCC1CCC2OC2C1)(OC)OC (stereo unspecified) | -4.43% |  |
| CCCCCCCC(=O)OCC | 1.74% |  |
| O=Cc1ccc(F)cc1 | -1.92% |  |
| NC(=O)C(=O)N/N=C/c1ccc([N+](=O)[O-])o1 | -2.09% [at 42.5 µM] |  |
| COc1nccnc1CC(C)C | 2.25% |  |
| C=CC/C=C/C/C=C/C/C=C/C | 1.43% |  |
| O=c1cccc[nH]1 | 5.28% |  |
| CCOC(OCC)C(=O)c1ccccc1 | -1.95% |  |
| O=S(=O)(O)c1cc(S(=O)(=O)O)c2ccc3c(S(=O)(=O)O)cc(S(=O)(=O)O)c4ccc1c2c43 | 0.116% [at 19 µM] |  |

assay: qHTS assay to identify small molecule agonists of the sonic hedgehog signaling (Shh) pathway (AID 1259368; calls by dose curve; note: nearly all actives have a fitted effect of over 15% in size); details: NIH/3T3 Gli1-Luc reporter, luciferase, 24 h; series mostly up to 92.4 µM; activity change: at the top concentration
Outline: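 Luminescence was read after 30 min at room temperature with luciferase reagent. Before that, 3T3Gli1-Luc cells (NIH/3T3 clone, stable Gli1-Luc reporter; 2,000/well) were exposed to compounds for 24 hr at 37C, 5% CO2, compounds being added 4 hr post-plating.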

| Compound | activity change |
| --- | --- |
| CCCCCCCCCCCCCCCCCO | -2.43% [at 18.9 µM, active compounds read high] |
| OCCCCl | -1.92% |
| NC(=O)c1ccccc1N | 1.13% |
| COc1cc(C(C)C)c2c(c1)S(=O)(=O)N(COc1cc(=O)n3cccc(OCCN4CCCCC4)c3n1)C2=O | 1.72% [at 18.9 µM, active compounds read high] |
| CCCCCCS | -0.0544% |
| COc1ccccc1C=O | -0.461% |
| CCN=C1C=CC(=C(c2ccc(N(CC)CC)cc2)c2ccc(N(CC)CC)cc2)c2ccccc21 | -12.2% |
| c1ccc2c(c1)CCC2 | -0.113% |
| Cc1cccc(C)n1 | -1.06% |
| CCOCOCC | -0.457% |
| C/C=C/CO | -0.001% |
| O=CC1CC1 | -1.89% |
| CCCCCCCOC(=O)c1ccccc1C(=O)OCCCCCCC | -0.404% |
| CC1CCCCC1 | -0.401% |
| CCCSS/C(CCO)=C(\C)N(C=O)Cc1cnc(C)nc1N | -0.0107% [at 42.5 µM, active compounds read high] |
| CCCCN(C)C | 0.0992% |
| CC(=O)OC1CCCCC1 | -0.412% |
| CCO[Si](C)(C)OCC | -0.849% |

| Compound | activity change |
| --- | --- |
| CCCC(C)CCC(C)=O (stereo unspecified) | 0.742% |
| CCC(C)c1ccccc1 (stereo unspecified) | -0.78% |
| c1cc[nH]c1 | -0.697% |
| COc1ccc(-n2nc(CCC(=O)N(C)O)cc2-c2ccc(Cl)cc2)cc1 | -3.47% [at 42.5 µM, active compounds read high] |
| CCOB(OCC)OCC | 0.205% |
| Cc1cccc(N(C)C)c1 | 1.13% |
| C=CC(C)(CCC=C(C)C)OC(=O)/C=C/c1ccccc1 (stereo unspecified) | -1.72% |
| CO[Si](CCC1CCC2OC2C1)(OC)OC (stereo unspecified) | 0.197% |
| CCCCCCCC(=O)OCC | -1.05% |
| Oc1ccc(-c2ccccc2)c(Cl)c1 | -3.09% |
| O=Cc1ccc(F)cc1 | -0.714% |
| NC(=O)C(=O)N/N=C/c1ccc([N+](=O)[O-])o1 | 5.06% [at 42.5 µM, active compounds read high] |
| COc1nccnc1CC(C)C | -0.0502% |
| C=CC/C=C/C/C=C/C/C=C/C | -0.202% |
| O=c1cccc[nH]1 | -0.395% |
| CCOC(OCC)C(=O)c1ccccc1 | -1.33% |
| O=S(=O)(O)c1cc(S(=O)(=O)O)c2ccc3c(S(=O)(=O)O)cc(S(=O)(=O)O)c4ccc1c2c43 | -2.01% [at 18.9 µM, active compounds read high] |
